Data on 13 compounds can be found in PubChem BioAssay (NCI).

This is part of a sample that, as a whole, favours compounds with a hit. Of some 83,000 tested, about 20% had one in any assay.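 Cells were grown in 96-well plates and exposed to the test compound at a single concentration for 48 hours; results are reported as percent growth, with values below 10 considered active.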 Unmarked numbers belong to inactive results. Activity calls are given as the source filed them.

What all share (test): NCI-60 one-dose screen, 48 h (100 = growth as untreated, 0 = no growth, -100 = all killed)
Conditions in all cases: 10 µM unless noted

The subject of test [1] is SK-MEL-2 melanoma.
Test [2] relates to EKVX NSCLC.
The test system of test [3] is SN12C renal.
The test system of test [4] is UO-31 renal.
Test [5] has as its system TK-10 renal.
In test [6] the test system is ACHN renal.
The subject of test [7] is CAKI-1 renal.
Test [8] has as its system A498 renal.
The subject of test [9] is CCRF-CEM leukemia.
In test [10] the test system is MOLT-4 leukemia.

Consider `Cc1ccc(S(=O)(=O)NCCNc2cc(-c3cn(C(C)(C)C)nc3-c3cccc(O)c3)ccn2)cc1`, for which the growth is 84.3% in test [1]; 64.6% in test [2]; 66.5% in test [3]; 58% in test [4]; 103% in test [5]; 78.9% in [6]. The growth was 77% in test [7], 80.8% in [8], 60.7% in test [9] and 48.4% in test [10].
Consider `CC(C)(C)Nc1c(-c2cccs2)nc2ncccn12`, for which the growth in test [1] was 100%; in [2], 104%; in [3], 94.9%; in [4], 86.9%; in [5], 101%; in [6] it was 107%. Moreover, the growth is 89.9% in [7], 80.1% in test [8], 89.9% in test [9] and 86.2% in test [10].
Turning to `O=[N+]([O-])c1cccc(-c2nc3sccn3c2-c2ccnc(NCCCNS(=O)(=O)c3ccc(C(F)(F)F)cc3)n2)c1`, the growth in [1] was 25.3%; in test [2], 38.1%; in test [3], 35.4%; in test [4] it was 12.5%; in test [5], 73.6%; in test [6], 22.6%. Further, the growth was 21.1% in test [7], 25% in test [8], 14.5% in [9] and 7.2% (active) in [10].
`CN(C[C@H]1Cc2c(cccc2N2CCN(c3ncccn3)CC2)CN1)[C@H]1CCCc2cccnc21`: the growth is 68.8% in [1]; 37.7% in [2]; 39.9% in test [3]; 16.9% in test [4]; 38% in test [5]; 35.5% in test [6]. Besides, the growth in test [7] was 33.5%; in test [8], 58.1%; in test [9] it was 22.4%; in test [10], 27.9%.
`COc1ccc2[nH]c(=O)c(/C=N/Nc3nc(-c4ccccc4)cs3)c(O)c2c1`: the growth is 83.1% in test [1]; 53.8% in test [2]; 73.8% in test [3]; 42.5% in [4]; 90.2% in test [5]; 48.6% in [6]. The growth in [7] is 43.7%; in test [8] it was 94.9%; in [9], 26.5%; in test [10], 35.2%.
With `Cc1ccc(/C=C2\CN(C(=O)CCN3CCC(=NO)CC3)C/C(=C\c3ccc(C)cc3)C2=O)cc1`, the growth in test [1] is 91.5%; in [2], 8.39% (active); in test [3] it was -34.4% (active); in test [4] it was -86% (active); in test [5] it was 20.2%; in test [6] it was -38.8% (active). For the same compound, the growth in test [7] was 5.48% (active); in [8] it was 46.6%; in test [9] it was 1.97% (active); in [10], 3.31% (active).
For the compound `COc1cc(NC(N)=NCCC(C)(C)Oc2ccc(C(F)(F)F)cc2)ncc1C#N`, the growth was -38.5% (active) in test [1]; 27.1% in test [2]; -90.3% (active) in test [3]; -23.5% (active) in test [4]; -74.2% (active) in [5]; 2.74% (active) in test [6]. Besides, the growth is 51.6% in test [7], 42.8% in [8], -13.8% (active) in test [9] and -20.8% (active) in [10].
Turning to `Cc1nc2cncc(C#Cc3cncc(C(=O)Nc4ccc(CN5CCN(C)CC5)c(C(F)(F)F)c4)c3)c2nc1C`, the growth in [1] is -47.7% (active); in test [2] it was 6.58% (active); in [3], 4.16% (active); in test [4], -12.5% (active); in [5], 17.5%; in [6], -5.33% (active). The growth in test [7] is -28.4% (active); in [8], -36.9% (active); in test [9], 16.2%; in [10], 21.1%.
For the compound `COc1ccc(CN2CCc3c(Sc4ccccc4)nc(N)nc3C2=O)c(OC)c1`, the growth in [1] is 58.6%; in [2] it was 57%; in [3], 53.1%; in [4], 29.6%; in [5], 59.9%; in test [6], 65%. The growth in test [7] was 27.7%; in test [8], 66%; in test [9] it was 46.7%; in test [10], 35.5%.
As for `O=C(c1c[nH]c(=O)c(-c2ccccc2)c1)c1ccccc1O`, the growth in [1] is 93.1%; in test [2] it was 94.7%; in test [3], 85.2%; in test [4] it was 68.6%; in test [5] it was 94.8%; in [6], 82.8%. The growth was 85% in test [7], 76.8% in test [8], 99.5% in test [9] and 96.1% in test [10].
For the compound `Nc1nc(Nc2cc(Cl)cc(Cl)c2)nn1S(=O)(=O)c1ccc2ccccc2c1`, the growth is 79.2% in test [1]; 53.6% in test [2]; 43.3% in [3]; 14.7% in [4]; 63.5% in [5]; 29.2% in [6]. Also, the growth in test [7] is 64.1%; in test [8] it was 15.4%; in test [9], 57.9%; in test [10] it was 37.6%.
Regarding `COc1ccc2c(c1)[nH]c(=O)c1c3cc(OC)ccc3cn21`, the growth in [1] is 71.7%; in test [2], 48.7%; in [3], 32.7%; in test [4] it was 28.6%; in test [5], 48.7%; in test [6], 19.1%. For the same compound, the growth is 41.3% in test [7], 51.7% in test [8], -58.8% (active) in [9] and 26.2% in test [10].
With `Nc1nc(-c2ccccc2)c(CCCOc2ccc(NC(=O)CBr)cc2)c(=O)[nH]1`, the growth in test [1] was 101%; in [2], 117%; in test [3], 91.5%; in test [4], 71%; in [5], 102%; in test [6], 96.2%. The growth in [7] is 106%; in test [8] it was 103%; in test [9] it was 29.1%; in test [10], 96.1%.
